For 40 molecules, inhibition results are on record in PubChem BioAssay.

The structures appear in SMILES notation. Unmarked numbers belong to inactive results. The rule behind the calls is not given here.

The target of this experiment is Pantothenate synthetase (Mycobacterium tuberculosis (strain ATCC 25618 / H37Rv)) (UniProt P9WIL5). In words: Recombinant Mtb pantothenate synthetase (PanC) inhibitors, coupled enzyme, confirmatory (AID 375).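 Note: 0% = full reaction with vehicle and 100% = no enzyme background.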 The note with it: coupled enzyme assay; at 10 µM, stronger effect = higher value.
Chain of Pantothenate synthetase (Mycobacterium tuberculosis (strain ATCC 25618 / H37Rv)) (P9WIL5 whole entry, looked up): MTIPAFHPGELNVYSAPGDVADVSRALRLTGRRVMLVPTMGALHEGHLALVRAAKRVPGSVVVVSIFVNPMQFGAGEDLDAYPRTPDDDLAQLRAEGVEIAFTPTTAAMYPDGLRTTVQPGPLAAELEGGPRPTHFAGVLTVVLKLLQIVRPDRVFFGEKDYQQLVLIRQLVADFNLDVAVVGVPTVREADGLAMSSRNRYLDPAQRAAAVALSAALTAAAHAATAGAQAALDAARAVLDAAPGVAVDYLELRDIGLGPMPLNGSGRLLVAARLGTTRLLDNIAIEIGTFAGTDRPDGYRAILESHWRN
Usually inhibition stands for the drop in the measured response relative to a control, in per cent. As for `Cc1cc(NC(=O)CS(=O)(=O)c2cn(Cc3ccccc3Cl)c3ccccc23)no1`, the inhibition is 9%.

As for `O=C(O)COc1cccc(NC(=O)C2CCCO2)c1` (stereo not given), the inhibition is 0%.

With `COc1ccccc1C(=O)Nc1c2c(nn1-c1cccc(C)c1C)CS(=O)(=O)C2`, the inhibition is 7%.

On to `O=c1[nH]c(=O)n([C@H]2C[C@H](O)[C@@H](CO)O2)cc1F`, for which the inhibition was 0%.

As for `c1ccc(-n2nnnc2OCCOc2nnnn2-c2ccccc2)cc1`, the inhibition was 3%.

As to `CCN(CC)CC(C)CNC(=O)CC(C(=O)N1CCc2ccccc21)n1ccnc1` (stereo not given), the inhibition was 2%.

As for `COc1ccc(NC(=O)CCCN2C(=O)C3C4C=CC(C4)C3C2=O)c(OC)c1` (stereo not given), the inhibition was 2%.

As for `O=C(CCc1nc2ccccc2s1)OCC(=O)N1CCN(C(=O)c2ccco2)CC1`, the inhibition was 4%.

For `O=C(NCCN1CCCCC1)c1ccc(=O)oc1`, the inhibition is 7%.

`COc1ccc(CCNc2oc(-c3ccccc3OC)nc2C#N)cc1`: the inhibition was 2%.

Regarding `CCOC(=O)C1CCCN(C/C(O)=C(\C#N)c2nc(-c3ccc(Cl)cc3)cs2)C1` (stereo not given), the inhibition is 5%.

With `CC(C)(C)C(=O)Cn1c(=N)n(Cc2ccccc2)c2ccccc21`, the inhibition is 8%.

With `COC(=O)c1ccc(C(=O)OC)c(NC(=O)Nc2ccc3c(c2)OCO3)c1`, the inhibition was 0%.

As to `c1ccc(CN2CCN(c3ncnc4c3[nH]c3ccccc34)CC2)cc1`, the inhibition was 5%.

As to `COc1ccc(N2C(=O)CC(N3CCCC4CCCCC43)C2=O)cc1` (stereo not given), the inhibition is 0%.

As for `CC(=O)[C@@]1(O)CC[C@H]2[C@@H]3CCC4=CC(=O)CC[C@]4(C)[C@H]3[C@@H](O)C[C@@]21C`, the inhibition is 0%.

For `COc1cccc(CNC(=O)CCS(=O)(=O)c2cccc3nsnc23)c1`, the inhibition is 6%.

Regarding `Cc1ccc(S(=O)(=O)N2CCN(C(=O)CSc3nc4ccccc4c(=O)[nH]3)CC2)c(C)c1`, the inhibition is 2%.

With `CC(C)c1ccc(-c2nc(N3CCCCC3)[nH]c(=O)c2C#N)cc1`, the inhibition is 5%.

In the case of `COCCOC(=O)c1[nH]c2c(c1C)C(=O)CC(c1ccco1)C2` (stereo not given), the inhibition was 3%.

`Cc1nc2sc3c(c2c(=O)o1)CCC3`: the inhibition is 2%.

Turning to `O=C(CCSc1ccccc1)N1CCOCC1`, the inhibition was 0%.

Turning to `O=C(CSc1nnc(-c2cnccn2)n1Cc1ccco1)c1ccc(Cl)cc1`, the inhibition was 0%.

As for `COc1ccccc1OCC(=O)Nc1cccc(-c2nc3ccccc3o2)c1`, the inhibition is 0%.

`COc1ccc(S(=O)(=O)CCC(=O)O)cc1`: the inhibition was 6%.

For the molecule `CC(=O)O[C@]1(C(C)=O)CC[C@H]2[C@@H]3C=C(Cl)C4=CC(=O)CC[C@]4(C)[C@H]3CC[C@@]21C`, the inhibition was 0%.

Regarding `CCC1(C)Cc2c(C#N)c(N)n(-c3ccccc3)c(=O)c2CO1` (stereo not given), the inhibition was 0%.

For the molecule `O=C(CN1c2cccc3cccc(c23)S1(=O)=O)N1CCOCC1`, the inhibition was 0%.

For `CN(C(=O)c1ccncc1)C1CC(C)(C)N(O)C(C)(C)C1`, the inhibition was 0%.

For `O=C(c1ccccc1Br)N1CCN(c2ccccc2)CC1`, the inhibition is 8%.

Take `CCOC(=O)C1=C(CS(=O)(=O)c2ccc(F)c(C)c2)NC(=O)NC1c1ccc(O)c(O)c1` (stereo not given): the inhibition is 7%.

`CCOC(=O)n1c(SCC(=O)N(CC)CC)nc2ccccc21`: the inhibition is 0%.

In the case of `CCOc1ccc(OCC)c(NC(=O)CCCN2C(=O)c3cccnc3C2=O)c1`, the inhibition was 0%.

In the case of `COc1ccccc1C(O)P(=O)(OC(C)C)c1ccc(N(C)C)cc1` (stereo not given), the inhibition is 0%.

Turning to `CSC1=N/C(=C\C=C\c2cccs2)C(=O)S1`, the inhibition is 1%.

Regarding `CCc1ccccc1NC(=O)c1cnc2n(c1=O)CCS2`, the inhibition is 2%.

For the molecule `CN(C#N)c1nc(N2CCOCC2)nc(N2CCOCC2)n1`, the inhibition is 1%.

For the molecule `COC(=O)c1cn(C(=O)OC)c2ccccc12`, the inhibition was 7%.

In the case of `Cc1ccc(-n2nnnc2SCC(=O)N2CCN(C(=O)c3ccco3)CC2)c(C)c1`, the inhibition was 0%.

Turning to `COc1ccc(NC(=O)c2cnc3n(c2=O)CCS3)cc1OC`, the inhibition is 0%.
